Assay in all cases: DAPPL (digital affinity profiling via proximity ligation, sequencing); 10 mM Tris-HCl pH 7.5, 50 mM NaCl, 1 mM DTT, 4% glycerol, room temperature, 30 min; GST-TFs on glutathione beads, 16-mer random dsDNA library, 0.1% formaldehyde crosslink after washing; high values mean tight binding
Holding throughout (conditions): protein: recombinant; tags: N-terminal GST; dsDNA, one strand shown

For one experiment, the target named is T1, FLI1 (Homo sapiens, UniProt Q01543 1-452).
T1 sequence: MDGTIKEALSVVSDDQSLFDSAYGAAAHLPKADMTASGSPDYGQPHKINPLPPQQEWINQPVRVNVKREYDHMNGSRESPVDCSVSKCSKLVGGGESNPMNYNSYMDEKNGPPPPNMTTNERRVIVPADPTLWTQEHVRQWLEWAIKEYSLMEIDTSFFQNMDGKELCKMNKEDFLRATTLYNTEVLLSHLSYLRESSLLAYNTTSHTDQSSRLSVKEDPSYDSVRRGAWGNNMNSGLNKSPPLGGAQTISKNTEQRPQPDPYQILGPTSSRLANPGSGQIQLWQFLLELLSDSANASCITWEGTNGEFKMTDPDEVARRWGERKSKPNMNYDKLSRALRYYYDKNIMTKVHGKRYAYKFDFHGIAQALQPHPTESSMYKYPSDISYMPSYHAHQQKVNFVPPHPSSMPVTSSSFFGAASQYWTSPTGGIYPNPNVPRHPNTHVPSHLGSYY
A digest of the protocol:
(§1)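 A tag-only sample was pooled with DNA-barcoded human transcription factors that had been expressed in yeast as GST fusions and captured on glutathione beads. The pools were incubated for 30 min at room temperature with 200 nmole of a random double-stranded 16-mer DNA library in Tris/NaCl/DTT/glycerol buffer, then washed, crosslinked with 0.1% formaldehyde, proximity-ligated (BsaI/T4 ligase, 1 h, 37 °C), PCR-amplified and sequenced on an Illumina NextSeq500. Binding signal is each hexamer's read frequency for a factor divided by its frequency for the tag-only sample.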

A further experiment has as its target T2, ELK1 (Homo sapiens, UniProt P19419 1-428).
T2 sequence: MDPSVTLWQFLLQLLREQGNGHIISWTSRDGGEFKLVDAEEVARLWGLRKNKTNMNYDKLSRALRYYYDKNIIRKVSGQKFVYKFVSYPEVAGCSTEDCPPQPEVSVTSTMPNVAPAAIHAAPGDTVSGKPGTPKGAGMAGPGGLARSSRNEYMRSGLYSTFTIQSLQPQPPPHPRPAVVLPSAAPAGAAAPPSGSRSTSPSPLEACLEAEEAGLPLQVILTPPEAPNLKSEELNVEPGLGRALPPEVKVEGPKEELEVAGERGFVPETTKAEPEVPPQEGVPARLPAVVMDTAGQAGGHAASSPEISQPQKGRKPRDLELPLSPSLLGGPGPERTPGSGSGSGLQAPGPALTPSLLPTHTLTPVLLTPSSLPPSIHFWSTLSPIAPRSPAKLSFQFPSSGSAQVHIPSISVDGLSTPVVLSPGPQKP
A digest of the protocol: as §1

Another experiment concerns the target T3, GABPA (Homo sapiens, UniProt Q06546 1-454).
T3 sequence: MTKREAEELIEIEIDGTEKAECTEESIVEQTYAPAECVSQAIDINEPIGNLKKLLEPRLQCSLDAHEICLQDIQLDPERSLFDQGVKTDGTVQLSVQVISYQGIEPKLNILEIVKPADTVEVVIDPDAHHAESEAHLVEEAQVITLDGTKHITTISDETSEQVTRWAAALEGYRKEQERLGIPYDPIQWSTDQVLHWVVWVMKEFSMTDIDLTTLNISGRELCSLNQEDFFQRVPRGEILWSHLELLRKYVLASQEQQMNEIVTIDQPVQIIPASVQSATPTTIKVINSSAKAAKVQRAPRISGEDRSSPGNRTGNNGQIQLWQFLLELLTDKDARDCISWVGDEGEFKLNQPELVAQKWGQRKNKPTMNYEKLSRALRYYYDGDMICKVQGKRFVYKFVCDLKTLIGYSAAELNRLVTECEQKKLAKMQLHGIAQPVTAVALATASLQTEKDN
The method in brief:
as §1

A further experiment addresses T4, ERG (Homo sapiens, UniProt P11308 1-479).
T4 sequence: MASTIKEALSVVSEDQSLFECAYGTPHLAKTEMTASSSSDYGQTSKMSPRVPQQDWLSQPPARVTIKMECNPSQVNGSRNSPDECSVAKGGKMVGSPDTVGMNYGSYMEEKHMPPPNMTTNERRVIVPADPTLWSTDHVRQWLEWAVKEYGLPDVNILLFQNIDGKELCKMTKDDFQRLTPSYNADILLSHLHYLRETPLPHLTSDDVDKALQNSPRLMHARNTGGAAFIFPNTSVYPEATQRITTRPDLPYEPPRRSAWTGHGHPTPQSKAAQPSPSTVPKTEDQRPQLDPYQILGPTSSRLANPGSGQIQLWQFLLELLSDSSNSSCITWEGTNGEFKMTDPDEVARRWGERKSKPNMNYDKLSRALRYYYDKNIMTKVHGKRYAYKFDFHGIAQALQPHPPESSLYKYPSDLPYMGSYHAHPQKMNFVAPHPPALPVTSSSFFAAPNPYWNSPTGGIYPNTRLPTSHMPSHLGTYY
A digest of the protocol: as §1

In a further experiment the target is ELF1 (Homo sapiens, UniProt P32519 1-619). The method in brief:
as §1

Another experiment addresses T5, EHF (Homo sapiens, UniProt Q9NZC4 1-300).
T5 sequence: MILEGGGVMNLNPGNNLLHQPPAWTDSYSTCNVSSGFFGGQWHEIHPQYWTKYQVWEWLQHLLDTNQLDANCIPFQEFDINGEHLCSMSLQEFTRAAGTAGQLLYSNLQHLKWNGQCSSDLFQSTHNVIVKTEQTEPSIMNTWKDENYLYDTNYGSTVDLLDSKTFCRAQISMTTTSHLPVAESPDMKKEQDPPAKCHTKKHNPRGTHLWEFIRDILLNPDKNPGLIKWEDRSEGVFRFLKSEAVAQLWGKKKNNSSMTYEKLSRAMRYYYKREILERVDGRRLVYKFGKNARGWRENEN
The method in brief:
as §1

Another experiment addresses SPI1 (Homo sapiens, UniProt P17947 1-270). The method in brief:
as §1

In another experiment the target is SPIB (Homo sapiens, UniProt Q01892 1-262). A digest of the protocol:
as §1

The next experiment has as its target T6, ELK3 (Homo sapiens, UniProt P41970 1-407).
T6 sequence: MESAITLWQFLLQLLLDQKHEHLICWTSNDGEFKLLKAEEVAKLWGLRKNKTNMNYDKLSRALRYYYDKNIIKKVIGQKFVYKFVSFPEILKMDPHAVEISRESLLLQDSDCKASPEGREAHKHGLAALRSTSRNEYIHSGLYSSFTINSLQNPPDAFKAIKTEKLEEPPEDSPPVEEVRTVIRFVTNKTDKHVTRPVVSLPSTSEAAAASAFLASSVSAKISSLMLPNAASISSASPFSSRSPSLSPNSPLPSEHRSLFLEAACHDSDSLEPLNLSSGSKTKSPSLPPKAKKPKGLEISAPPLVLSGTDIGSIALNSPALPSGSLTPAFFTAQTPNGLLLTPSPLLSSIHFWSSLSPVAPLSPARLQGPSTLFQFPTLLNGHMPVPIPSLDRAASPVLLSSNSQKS
A digest of the protocol: as §1

Sequence of SPIB (Q01892 whole entry): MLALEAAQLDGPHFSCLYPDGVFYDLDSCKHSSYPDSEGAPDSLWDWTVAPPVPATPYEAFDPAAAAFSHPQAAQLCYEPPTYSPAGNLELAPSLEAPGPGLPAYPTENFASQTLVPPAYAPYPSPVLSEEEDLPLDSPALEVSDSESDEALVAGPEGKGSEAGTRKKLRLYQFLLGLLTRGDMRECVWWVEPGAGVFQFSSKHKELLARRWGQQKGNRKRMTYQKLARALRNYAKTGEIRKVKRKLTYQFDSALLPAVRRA
Sequence of ELF1 (P32519 whole entry): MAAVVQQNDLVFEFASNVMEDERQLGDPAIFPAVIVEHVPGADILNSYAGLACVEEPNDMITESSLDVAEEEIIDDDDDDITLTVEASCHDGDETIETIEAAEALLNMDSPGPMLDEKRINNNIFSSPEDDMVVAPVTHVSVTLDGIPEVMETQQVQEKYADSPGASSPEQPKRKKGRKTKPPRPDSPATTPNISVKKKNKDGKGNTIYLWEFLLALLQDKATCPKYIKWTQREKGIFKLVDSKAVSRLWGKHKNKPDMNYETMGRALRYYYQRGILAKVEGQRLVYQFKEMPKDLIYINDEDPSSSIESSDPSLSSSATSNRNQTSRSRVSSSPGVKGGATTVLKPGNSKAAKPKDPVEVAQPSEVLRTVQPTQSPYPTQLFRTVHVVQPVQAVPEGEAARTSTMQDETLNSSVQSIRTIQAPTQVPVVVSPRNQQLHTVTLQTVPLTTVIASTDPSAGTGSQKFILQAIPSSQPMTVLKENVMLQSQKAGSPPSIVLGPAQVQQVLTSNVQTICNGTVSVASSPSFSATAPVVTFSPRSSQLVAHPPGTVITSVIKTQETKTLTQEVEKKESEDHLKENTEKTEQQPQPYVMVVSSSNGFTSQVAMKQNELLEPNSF

As to TGTTAC, the binding signal in the experiment with FLI1 was 1.49 fold enrichment (6-mer frequency, TF over GST control); in the experiment with ELK1 it was 1.55 fold enrichment (6-mer frequency, TF over GST control); with GABPA, 1.39 fold enrichment (6-mer frequency, TF over GST control); with ERG, 1.49 fold enrichment (6-mer frequency, TF over GST control); with ELF1, 1.43 fold enrichment (6-mer frequency, TF over GST control); in the experiment with EHF it was 1.53 fold enrichment (6-mer frequency, TF over GST control). The binding signal with SPI1 was 1.36 fold enrichment (6-mer frequency, TF over GST control); in the experiment with SPIB, 1.43 fold enrichment (6-mer frequency, TF over GST control); with ELK3, 1.53 fold enrichment (6-mer frequency, TF over GST control).
As for GTCCCG, the binding signal with FLI1 was 1.29 fold enrichment (6-mer frequency, TF over GST control); in the experiment with ELK1, 1.2 fold enrichment (6-mer frequency, TF over GST control); with GABPA it was 1.21 fold enrichment (6-mer frequency, TF over GST control); with ERG, 1.22 fold enrichment (6-mer frequency, TF over GST control); with ELF1, 1.24 fold enrichment (6-mer frequency, TF over GST control); with EHF, 1.2 fold enrichment (6-mer frequency, TF over GST control). For the same sequence, the binding signal in the experiment with SPI1 was 1.21 fold enrichment (6-mer frequency, TF over GST control); with SPIB, 1.32 fold enrichment (6-mer frequency, TF over GST control); with ELK3, 1.26 fold enrichment (6-mer frequency, TF over GST control).
As for CGACCA, the binding signal with FLI1 is 1.2 fold enrichment (6-mer frequency, TF over GST control); in the experiment with ELK1, 1.27 fold enrichment (6-mer frequency, TF over GST control); with GABPA, 1.23 fold enrichment (6-mer frequency, TF over GST control); with ERG, 1.15 fold enrichment (6-mer frequency, TF over GST control); with ELF1 it was 1.31 fold enrichment (6-mer frequency, TF over GST control); with EHF, 1.28 fold enrichment (6-mer frequency, TF over GST control). In addition, the binding signal was 1.24 fold enrichment (6-mer frequency, TF over GST control) with SPI1; 1.16 fold enrichment (6-mer frequency, TF over GST control) in the experiment with SPIB; 1.37 fold enrichment (6-mer frequency, TF over GST control) in the experiment with ELK3.
Turning to CCTCAC, the binding signal with FLI1 was 1.29 fold enrichment (6-mer frequency, TF over GST control); with ELK1, 1.3 fold enrichment (6-mer frequency, TF over GST control); with GABPA, 1.26 fold enrichment (6-mer frequency, TF over GST control); with ERG it was 1.22 fold enrichment (6-mer frequency, TF over GST control); in the experiment with ELF1 it was 1.22 fold enrichment (6-mer frequency, TF over GST control); in the experiment with EHF, 1.28 fold enrichment (6-mer frequency, TF over GST control). The binding signal with SPI1 is 1.28 fold enrichment (6-mer frequency, TF over GST control); with SPIB, 1.21 fold enrichment (6-mer frequency, TF over GST control); with ELK3, 1.33 fold enrichment (6-mer frequency, TF over GST control).
With CGGCTA, the binding signal is 1.16 fold enrichment (6-mer frequency, TF over GST control) with FLI1; 1.14 fold enrichment (6-mer frequency, TF over GST control) with ELK1; 1.1 fold enrichment (6-mer frequency, TF over GST control) in the experiment with GABPA; 1.1 fold enrichment (6-mer frequency, TF over GST control) with ERG; 1.15 fold enrichment (6-mer frequency, TF over GST control) with ELF1; 1.13 fold enrichment (6-mer frequency, TF over GST control) in the experiment with EHF. The binding signal with SPI1 was 1.16 fold enrichment (6-mer frequency, TF over GST control); with SPIB it was 1.21 fold enrichment (6-mer frequency, TF over GST control); in the experiment with ELK3, 1.02 fold enrichment (6-mer frequency, TF over GST control).
As for TGATGA, the binding signal is 1.38 fold enrichment (6-mer frequency, TF over GST control) with FLI1; 1.39 fold enrichment (6-mer frequency, TF over GST control) in the experiment with ELK1; 1.46 fold enrichment (6-mer frequency, TF over GST control) with GABPA; 1.28 fold enrichment (6-mer frequency, TF over GST control) with ERG; 1.35 fold enrichment (6-mer frequency, TF over GST control) with ELF1; 1.32 fold enrichment (6-mer frequency, TF over GST control) with EHF. Besides, the binding signal in the experiment with SPI1 was 1.2 fold enrichment (6-mer frequency, TF over GST control); in the experiment with SPIB, 1.33 fold enrichment (6-mer frequency, TF over GST control); in the experiment with ELK3, 1.28 fold enrichment (6-mer frequency, TF over GST control).
Regarding TGGAAT, the binding signal was 1.36 fold enrichment (6-mer frequency, TF over GST control) in the experiment with FLI1; 1.21 fold enrichment (6-mer frequency, TF over GST control) with ELK1; 1.3 fold enrichment (6-mer frequency, TF over GST control) with GABPA; 1.25 fold enrichment (6-mer frequency, TF over GST control) with ERG; 1.22 fold enrichment (6-mer frequency, TF over GST control) with ELF1; 1.19 fold enrichment (6-mer frequency, TF over GST control) with EHF. The binding signal was 1.25 fold enrichment (6-mer frequency, TF over GST control) with SPI1; 1.21 fold enrichment (6-mer frequency, TF over GST control) with SPIB; 1.25 fold enrichment (6-mer frequency, TF over GST control) in the experiment with ELK3.
For the sequence AGCTGC, the binding signal with FLI1 was 1.16 fold enrichment (6-mer frequency, TF over GST control); with ELK1, 1.16 fold enrichment (6-mer frequency, TF over GST control); in the experiment with GABPA it was 1.17 fold enrichment (6-mer frequency, TF over GST control); in the experiment with ERG it was 1.1 fold enrichment (6-mer frequency, TF over GST control); with ELF1, 1.18 fold enrichment (6-mer frequency, TF over GST control); with EHF, 1.18 fold enrichment (6-mer frequency, TF over GST control). In addition, the binding signal was 1.11 fold enrichment (6-mer frequency, TF over GST control) in the experiment with SPI1; 1.24 fold enrichment (6-mer frequency, TF over GST control) in the experiment with SPIB; 1.01 fold enrichment (6-mer frequency, TF over GST control) with ELK3.

Values taken from PMC7862700, “An all-to-all approach to the identification of sequence-specific readers for epigenetic DNA modifications on cytosine”.
